# Results published in PubChem BioAssay (Tox21).
# Active and inactive are the calls of the source. Calls come from the whole dose curve; as a rule, active = well fitted curve in the direction sought with a large enough effect in the repeat runs; inconclusive = weak or mixed curves; inactive = flat fitted curve, though single readings scatter.
# Assay: qHTS assay to test for compound auto fluorescence at 590 nm (red) in HEK293 cells (AID 720679)
# Conditions: red autofluorescence 540/590 nm; series mostly up to 91.3 µM
# Description: National Center for Advancing Translational Sciences [NCATS]
# NIH Chemical Genomics Center [NCGC]
# U.S. Environmental Protection Agency [EPA]
# National Institutes of Environmental Health Sciences [NIEHS]
# National Toxicology Program [NTP]
# U.S. Food and Drug Administration [FDA]
# Compound auto fluorescence often interferes with screening of the compound library against various biological targets and signaling pathways. Some of these compounds may have fluorophoric properties. Such properties may interfere with the assay outputs resulting in false positives and/or negatives. To decrease such complications and ensure the compound activities are relevant in terms of biological response, the Tox21 10K compound library was screened for auto fluorescence.
# From the fluorophores used as reporter signals in our screening assays, the auto fluorescence equivalencies of compounds against three fluorophores have been evaluated: Triamterene, Fluorescein and Rose Bengal sodium for blue, green and red fluorescence, respectively. The fluorescence intensities were measured using Excitation/Emission wavelengths at 405/460nm, 485/535nm and 540/590nm for blue, green and red labels, respectively. This assay includes the red fluorescence data.
# Tox21 Assay Protocol Summary:
# 2,000 HEK293 cells in 5 uL of culture medium containing 10% dialyzed FBS per well were dispensed into black wall/clear bottom 1536-well plates using a Multidrop Combi Dispenser (Thermo Scientific). The assay plates were incubated for 4-5 hr at 37C to allow cell attachment to the well bottom, followed by the transfer of 23 nL compound or DMSO vehicle by a pintool work station (Kalypsys, San Diego, CA). After the assay plates were incubated overnight at 37C and 5% CO2, fluorescence intensities in the assay plates were measured by an Envision (PerkinElmer, Shelton, CT) plate reader using three labels for measuring blue, green and red fluorescence at […] 460, 535 and 590nm respectively.
# % is set by controls: 0 for no effect and ±100 for the full control effect.
SMILES,outcome,"fluorescence, % of fluorescent control"
O=C(Oc1ccc(Br)cc1)N1CCN2CCC1CC2,inactive,
N#CC(CCc1ccc(Cl)cc1)(Cn1cncn1)c1ccccc1 (stereo not given),inactive,
[Cl][Sn]([Cl])([Cl])[Cl],inactive,
CN(N=O)C(N)=O,inactive,
c1coc(-c2nc3ccccc3[nH]2)c1,inactive,
CC1(C)CON(Cc2ccccc2Cl)C1=O,inactive,
COC(=O)c1ccccc1S(=O)(=O)NC(=O)N(C)c1nc(C)nc(OC)n1,inactive,
ClCCOCOCCCl,inactive,
CC(=O)[C@H]1CC[C@H]2[C@@H]3CC[C@H]4C[C@H](O)CC[C@]4(C)[C@H]3C(=O)C[C@]12C,inactive,
CC(C)(C)OC(=O)c1ncn2c1[C@@H]1CCCN1C(=O)c1c(Br)cccc1-2,inactive,
Cc1cccc(C#N)c1,inactive,
CC1CN1P(=O)(N1CC1C)N1CC1C (stereo not given),inactive,
CC1(C)C(=O)NC(=O)NC1=O,inactive,
C=C(C)[C@@H]1CC=C(C=O)CC1,inactive,
C[C@]12CC[C@H]3[C@@H](CC=C4C[C@@H](O)CC[C@@]43C)[C@@H]1CC[C@@H]2O,inactive,
Nc1cnn(-c2ccccc2)c(=O)c1Cl,inactive,
N#CCBr,inactive,
CCCSC(=O)N(CCC)CCC,inactive,
CC(N)=S,inactive,
ClC(Cl)(Cl)C(Cl)(Cl)Cl,inactive,

SMILES,outcome,"fluorescence, % of fluorescent control"
BrCCCCCCBr,inactive,
CCCCN(CCCCO)N=O,inactive,
CC(C1CC1)C(O)(Cn1cncn1)c1ccc(Cl)cc1 (stereo not given),inactive,
CCOP(=S)(OCC)Oc1cc(-c2ccccc2)on1,inactive,
CCOP(=O)(N=C1SCCS1)OCC,inactive,
CCS(=O)(=O)CCSP(=O)(OC)OC,inactive,
CCC(C)(C)c1cc(-n2nc3ccccc3n2)c(O)c(C(C)(C)CC)c1,inactive,
OC(c1ccc(F)cc1)(c1cncnc1)c1ccccc1Cl (stereo not given),inactive,
Nc1cc2c3c(c1)C(c1ccccc1)=N[C@@H](NC(=O)c1cccnc1)C(=O)N3CC2,inactive,
CC(Oc1ccc(Oc2ncc(C(F)(F)F)cc2Cl)cc1)C(=O)O (stereo not given),inactive,
CC(CCc1ccccc1)NC(C)C(O)c1ccc(O)cc1 (stereo not given),inactive,
C[C@]1(O)CC[C@H]2[C@@H]3CCC4=CC(=O)CC[C@]4(C)[C@@]3(F)[C@@H](O)C[C@@]21C,inactive,
[As]#[In],inactive,
C=C(C)CN(CC)c1c([N+](=O)[O-])cc(C(F)(F)F)cc1[N+](=O)[O-],inactive,
C[C@@H]1CN(C2CCC(C#N)(c3ccc(F)cc3)CC2)CC[C@]1(C(=O)O)c1ccccc1 (stereo not given in full),,0.571% [at 18.6 µM] (inactive)
COc1cc(OC)nc(NC(=O)NS(=O)(=O)c2ncccc2C(=O)N(C)C)n1,inactive,
CC1CCC(=O)O1 (stereo not given),inactive,
CC1(C(=O)Nc2ccc(O)c(Cl)c2Cl)CCCCC1,inactive,
O=C(O)C(Br)CBr (stereo not given),inactive,
CN/C(=N\[N+](=O)[O-])NCC1CCOC1 (stereo not given),inactive,
